In PubChem BioAssay (NCATS):
“And” between values parts separate entries of the source, which are not always exact repeats. Identical values can stand only once. Results filed as inconclusive are left out. More than one record can exist for a structure, and the calls need not agree. The source made the active and inactive calls. The call rests on the fitted dose curve; in most records, active means well fitted cell-killing curve with a large enough effect; inconclusive means small, poorly fitted or top-dose-only effect, or effect the other way; inactive means no such curve, though single readings can be large or run the other way.

Assay: Quantitative High-Throughput drug screen in 47 multiple myeloma cell lines against the NCATS MIPE library collection: KMS28PE_JCRB cell viability assay (AID 1918983); further: nearly all actives have a fitted effect of over 35% in size
Settings: KMS28PE multiple myeloma viability, CellTiter-Glo ATP, 48 h; series mostly up to 45.8 µM; viability, % of DMSO control: at the top concentration
From the text: PI: Beverly A. Mock Ph.D.
Laboratory of Cancer Biology and Genetics,
Center for Cancer Research, National Cancer Institute,
National Institute of Health, Bethesda, Maryland
Drug resistance and disease progression are common in multiple myeloma (MM) patients, underscoring the need for new therapeutic combinations. […] We hypothesized that effective combinations would reduce MYC expression and enhance p16 activity. […] These preclinical data identify potentially useful drug combinations for evaluation in drug-resistant MM and reveal potential mechanisms of combined drug sensitivity.
Described herein is the primary MIPE qHTS used to cherrypick compounds. Validated compounds were then further tested for potential synergistic activiy.
[1] Peat TJ, Gaikwad SM, Dubois W, Gyabaah-Kessie N, Zhang S, Gorjifard S, Phyo Z, Andres M, Hughitt VK, Simpson RM, Miller MA, Girvin AT, Taylor A, Williams D, D'Antonio N, Zhang Y, Rajagopalan A, Flietner E, Wilson K, Zhang X, Shinn P, Klumpp-Thomas C, McKnight C, Itkin Z, Chen L, Kazandijian D, Zhang J, Michalowski AM, Simmons JK, Keats J, Thomas CJ, Mock BA. Drug combinations identified by high-throughput screening promote cell cycle transition and upregulate Smad pathways in myeloma. Cancer Lett. 2023 Aug 1;568:216284. doi: 10.1016/j.canlet.2023.216284. Epub 2023 Jun 24. PMID: 37356470; PMCID: PMC10408729.
SEQUENCE No. (e.g., 1, 2, 3, etc.); […] (e.g., Cells, Incubation, Reagent, etc.); VALUE and DESCRIPTION.
1; Cells; 5 uL; white, solid bottom 1536-well Greiner assay plate.
2; Compounds; 23 nL; Kalypsis pin tool (Wako USA) equipped with a 1536-well pin head to transfer to the assay plates.
3; Incubation; 48 hours; 37C incubation.
4; Reagent;5uL; CellTiter Glo (Promega).
5; Detector; 425V; Luminescence; Viewlux PerkinElmer.
NOTES (numbers refer to Sequence numbers above)
1. The cell-based screening methods employed in this study were like those previously published. Briefly, the corresponding myeloma cell lines were screened in 1,536-well plates with 500 cells, 5-uL per well for inhibition of cell viability (assessed by measuring ATP levels with CellTiterGlo).
2. NCATS MIPE 4.0 library of approved and investigational drugs were added using the Kalypsis pin tool. Wells treated with DMSO only for 100% viability and media only for 0% viability were used as controls.
3. The assay plates were covered and incubated for 48 hours in a 37C, 5% CO2 incubator with controlled humidity.
4. After 48 hours, CellTilter-GloTM luminescent substrate mix (Promega) reagent was added to the assay plate and plates we incubated for 5 min at room temperature.
5. Signal was measured as median relative luminescence units on a ViewLux (PerkinElmer) multiplate reader.
[1] Heske CM, Davis MI, Baumgart JT, Wilson K, Gormally MV, Chen L, Zhang X, Ceribelli M, Duveau DY, Guha R, Ferrer M, Arnaldez FI, Ji J, Tran HL, Zhang Y, Mendoza A, Helman LJ, Thomas CJ. Matrix Screen Identifies Synergistic Combination of PARP Inhibitors and Nicotinamide Phosphoribosyltransferase (NAMPT) Inhibitors in Ewing Sarcoma. Clin Cancer Res. 2017 Dec 1;23(23):7301-7311. doi: 10.1158/1078-0432.CCR-17-1121. Epub 2017 Sep 12. PMID: 28899971; PMCID: PMC6636827.
Potency means the concentration at half of the fitted maximal effect.

Row | Compound | Potency | viability, % of DMSO control
1 | CS(=O)(=O)c1cccc(CNc2nc(Nc3ccc4c(c3)CCC(=O)N4)ncc2C(F)(F)F)c1 | 23.5 µM (active) | 
2 | CC(C)(Sc1ccc(CCN(CCCCC2CCCCC2)C(=O)NC2CCCCC2)cc1)C(=O)O | 8.33 µM (active) | 
3 | C1COC(NC(C2CC2)C2CC2)=N1 |  | 115% (inactive)
4 | Nc1nc2c(ncn2COCCO)c(=O)[nH]1 |  | 149% (inactive)
5 | CCc1ccc(CCOc2ccc(CC3SC(=O)NC3=O)cc2)nc1 (stereo not given) |  | 129% (inactive)
6 | CCC(C)N(C)C(=O)c1cc2ccccc2c(-c2ccccc2Cl)n1 (stereo not given) |  | 127% (inactive)
7 | CC(C)(C)OC(=O)CN(Cc1ccc(Cl)cc1)Cc1ccc([N+](=O)[O-])s1 | 20.9 µM (active) | 
8 | CC(=O)Oc1ccccc1C(=O)O |  | 149% (inactive)
9 | CNC[C@H](O)c1cccc(O)c1 |  | 140% (inactive)
10 | CCN(c1ccccc1)c1cc(NC)[n+](C)c(C)n1 |  | 120% (inactive)
11 | Cc1cnc(NC(=O)C2=C(O)c3ccccc3S(=O)(=O)N2C)s1 |  | 112% (inactive)
12 | CC(C=CC1=C(C)CCCC1(C)C)=CC=CC(C)=CC(=O)O | inactive and 9.35 µM (active) | 
13 | Nc1ccc(S(=O)(=O)Nc2ccnn2-c2ccccc2)cc1 |  | 143% (inactive)
14 | O=C1CCc2cc(OCCCCc3nnnn3C3CCCCC3)ccc2N1 |  | 113% (inactive)
15 | CCN(CC)CCCC(C)Nc1nc(C)cc(Nc2ccc3nc(C)cc(N)c3c2)n1 (stereo not given) |  | 141% (inactive)
16 | CCOC(=O)C1=C[C@]2(CC)CCCN3CCc4c(n1c1ccccc41)[C@@H]32 | 20.9 µM (active) | 
17 | Nc1nc2[nH]cc(CCc3ccc(C(=O)N[C@@H](CCC(=O)O)C(=O)O)cc3)c2c(=O)[nH]1 |  | 120% (inactive)
18 | O=c1ncn2nc(Sc3ccc(F)cc3F)ccc2c1-c1c(Cl)cccc1Cl |  | 125% (inactive)
19 | Cc1cn[nH]c1 | 0.0743 µM (active) | 
20 | CCOc1ccc(Cc2cc([C@@H]3O[C@H](CO)[C@@H](O)[C@H](O)[C@@H]3O)ccc2Cl)cc1 |  | 131% (inactive)

Row | Compound | Potency | viability, % of DMSO control
21 | NC[C@H](O)c1ccc(O)c(O)c1 | 18.7 µM (active) | 
22 | OC(CCN1CCCCC1)(c1ccccc1)C1CC2C=CC1C2 (stereo not given) |  | 122% (inactive)
23 | O=C(O)[C@@H](c1ccc(OCc2ccc3ccccc3n2)cc1)C1CCCC1 |  | 101% (inactive)
24 | NS(=O)(=O)c1cc2c(cc1Cl)NC=NS2(=O)=O |  | 116% (inactive)
25 | Nc1nccc(-c2ccc3noc(-c4ccc(Cl)cc4)c3c2)n1 |  | 132% (inactive)
26 | COc1cccc2cc(-c3nc(C4CCC(C(=O)O)CC4)n4ncnc(N)c34)[nH]c12 (stereo not given) | 0.469 µM (active) | 
27 | CCOc1cc(C=C2C(=O)N(c3ccccc3)N=C2C)cc(Cl)c1OCC(=O)OC | 6.62 µM (active) | 
28 | CCCCCCCc1ccc(CCc2cccc(O)c2C(=O)O)cc1 |  | 129% (inactive)
29 | O=C(C1CC1)N1CC[C@@H](Cn2c(-c3ccc(-c4ccc5occc5c4)cc3)nc3cnccc32)C1 |  | 111% (inactive)
30 | COc1cc(F)c(F)c(Nc2ccc(I)cc2F)c1NS(=O)(=O)C1(C[C@H](O)CO)CC1 | 5.26 µM (active) | 
31 | N=c1nc(N2CCCCC2)cc(N)n1O |  | 151% (inactive)
32 | CC(c1cc2ccccc2s1)N(O)C(N)=O (stereo not given) |  | 107% (inactive)
33 | Cc1c(C)c2c(c(C)c1O)CCC(C)(COc1ccc(CC3SC(=O)NC3=O)cc1)O2 (stereo not given) |  | 145% (inactive)
34 | CCC(=O)N[C@H]1CC[C@H](C(=O)N(C)c2ccc(-c3nc4ccccc4o3)cc2)C1 | 18.7 µM (active) | 
35 | O=C(Nc1cccnc1)N1CCC(Cc2cccc(Oc3ccc(C(F)(F)F)cn3)c2)CC1 | 16.6 µM (active) | 
36 | Nc1nc2ccc(OC(F)(F)F)cc2s1 | 23.5 µM (active) | 
37 | Cc1cc(Nc2nc(N[C@@H](C)c3ncc(F)cn3)ncc2Cl)n[nH]1 | 20.9 µM (active) | 
38 | CC(C)C[C@H](NC(=O)[C@@H](O)[C@H](N)Cc1ccccc1)C(=O)O | 20.9 µM (active) | 
39 | COc1ccc(-c2ccc3c(N4CCOCC4)nc(N4C[C@@H](C)O[C@@H](C)C4)nc3n2)cc1CO | 0.187 µM (active) | 
40 | CCc1cc(Nc2nccc(-c3c(-c4ccc(OC)c(C(=O)Nc5c(F)cccc5F)c4)nc4ccccn34)n2)c(OC)cc1N1CCC(N2CCN(S(C)(=O)=O)CC2)CC1 | 26.4 µM (active) | 
